Measurements taken from the supplement of paper PMC10382584, “Macrocyclization of linear molecules by deep learning to facilitate macrocyclic drug candidates discovery” (Nature Communications, 2023).

Compound: Cc1cnc(Nc2ccc(OCCN3CCCC3)cc2)nc1Nc1cccc(S(=O)(=O)NC(C)(C)C)c1 [Fedratinib]
Experiment: percent of DMSO control binding (KINOMEscan); higher = weaker binding / less inhibition; extreme values may be limits of the assay
Conditions: concentration: 100 nM

Sequence of UniProt O75676 (O75676 whole entry, looked up): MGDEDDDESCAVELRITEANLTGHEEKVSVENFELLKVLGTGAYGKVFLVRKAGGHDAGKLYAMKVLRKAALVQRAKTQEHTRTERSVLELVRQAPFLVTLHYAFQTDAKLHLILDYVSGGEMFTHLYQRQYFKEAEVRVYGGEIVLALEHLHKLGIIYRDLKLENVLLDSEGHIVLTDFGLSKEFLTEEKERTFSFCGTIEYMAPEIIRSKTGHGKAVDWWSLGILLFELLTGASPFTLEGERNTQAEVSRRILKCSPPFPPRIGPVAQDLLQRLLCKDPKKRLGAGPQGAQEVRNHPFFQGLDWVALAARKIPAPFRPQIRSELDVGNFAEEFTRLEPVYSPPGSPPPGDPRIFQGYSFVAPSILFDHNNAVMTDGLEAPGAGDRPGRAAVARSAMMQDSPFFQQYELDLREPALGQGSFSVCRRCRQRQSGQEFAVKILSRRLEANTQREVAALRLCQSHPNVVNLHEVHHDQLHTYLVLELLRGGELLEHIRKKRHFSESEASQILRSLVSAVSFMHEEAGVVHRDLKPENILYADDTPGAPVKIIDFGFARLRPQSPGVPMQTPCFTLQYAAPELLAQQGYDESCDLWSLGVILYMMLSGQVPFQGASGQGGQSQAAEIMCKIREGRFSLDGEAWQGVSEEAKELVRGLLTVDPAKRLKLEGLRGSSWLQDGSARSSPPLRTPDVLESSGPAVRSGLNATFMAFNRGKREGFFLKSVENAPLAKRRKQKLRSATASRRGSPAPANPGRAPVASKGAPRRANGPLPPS
Sequence of UniProt P22607 (P22607 whole entry G697C, looked up): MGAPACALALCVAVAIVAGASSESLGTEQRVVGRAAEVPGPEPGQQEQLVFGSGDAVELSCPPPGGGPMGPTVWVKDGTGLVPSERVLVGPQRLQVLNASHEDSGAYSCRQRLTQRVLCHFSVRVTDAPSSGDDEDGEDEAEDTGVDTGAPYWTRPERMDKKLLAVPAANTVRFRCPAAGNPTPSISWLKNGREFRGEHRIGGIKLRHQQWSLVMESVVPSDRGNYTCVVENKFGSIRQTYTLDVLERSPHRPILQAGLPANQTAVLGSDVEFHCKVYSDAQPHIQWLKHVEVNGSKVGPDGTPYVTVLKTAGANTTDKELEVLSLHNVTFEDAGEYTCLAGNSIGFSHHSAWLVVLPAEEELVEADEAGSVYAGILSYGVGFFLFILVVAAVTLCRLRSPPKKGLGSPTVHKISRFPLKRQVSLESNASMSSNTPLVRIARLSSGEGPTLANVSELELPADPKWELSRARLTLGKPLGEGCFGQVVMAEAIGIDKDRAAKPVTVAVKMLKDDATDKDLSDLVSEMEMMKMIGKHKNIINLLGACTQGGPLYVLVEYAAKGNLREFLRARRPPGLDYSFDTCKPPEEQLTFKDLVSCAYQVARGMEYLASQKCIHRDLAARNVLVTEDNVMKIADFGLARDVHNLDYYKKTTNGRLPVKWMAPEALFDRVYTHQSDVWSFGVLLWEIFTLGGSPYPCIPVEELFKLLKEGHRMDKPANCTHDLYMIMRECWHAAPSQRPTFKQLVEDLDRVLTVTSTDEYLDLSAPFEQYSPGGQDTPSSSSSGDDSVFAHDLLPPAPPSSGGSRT
Sequence of UniProt Q9Y2I7 (Q9Y2I7 whole entry): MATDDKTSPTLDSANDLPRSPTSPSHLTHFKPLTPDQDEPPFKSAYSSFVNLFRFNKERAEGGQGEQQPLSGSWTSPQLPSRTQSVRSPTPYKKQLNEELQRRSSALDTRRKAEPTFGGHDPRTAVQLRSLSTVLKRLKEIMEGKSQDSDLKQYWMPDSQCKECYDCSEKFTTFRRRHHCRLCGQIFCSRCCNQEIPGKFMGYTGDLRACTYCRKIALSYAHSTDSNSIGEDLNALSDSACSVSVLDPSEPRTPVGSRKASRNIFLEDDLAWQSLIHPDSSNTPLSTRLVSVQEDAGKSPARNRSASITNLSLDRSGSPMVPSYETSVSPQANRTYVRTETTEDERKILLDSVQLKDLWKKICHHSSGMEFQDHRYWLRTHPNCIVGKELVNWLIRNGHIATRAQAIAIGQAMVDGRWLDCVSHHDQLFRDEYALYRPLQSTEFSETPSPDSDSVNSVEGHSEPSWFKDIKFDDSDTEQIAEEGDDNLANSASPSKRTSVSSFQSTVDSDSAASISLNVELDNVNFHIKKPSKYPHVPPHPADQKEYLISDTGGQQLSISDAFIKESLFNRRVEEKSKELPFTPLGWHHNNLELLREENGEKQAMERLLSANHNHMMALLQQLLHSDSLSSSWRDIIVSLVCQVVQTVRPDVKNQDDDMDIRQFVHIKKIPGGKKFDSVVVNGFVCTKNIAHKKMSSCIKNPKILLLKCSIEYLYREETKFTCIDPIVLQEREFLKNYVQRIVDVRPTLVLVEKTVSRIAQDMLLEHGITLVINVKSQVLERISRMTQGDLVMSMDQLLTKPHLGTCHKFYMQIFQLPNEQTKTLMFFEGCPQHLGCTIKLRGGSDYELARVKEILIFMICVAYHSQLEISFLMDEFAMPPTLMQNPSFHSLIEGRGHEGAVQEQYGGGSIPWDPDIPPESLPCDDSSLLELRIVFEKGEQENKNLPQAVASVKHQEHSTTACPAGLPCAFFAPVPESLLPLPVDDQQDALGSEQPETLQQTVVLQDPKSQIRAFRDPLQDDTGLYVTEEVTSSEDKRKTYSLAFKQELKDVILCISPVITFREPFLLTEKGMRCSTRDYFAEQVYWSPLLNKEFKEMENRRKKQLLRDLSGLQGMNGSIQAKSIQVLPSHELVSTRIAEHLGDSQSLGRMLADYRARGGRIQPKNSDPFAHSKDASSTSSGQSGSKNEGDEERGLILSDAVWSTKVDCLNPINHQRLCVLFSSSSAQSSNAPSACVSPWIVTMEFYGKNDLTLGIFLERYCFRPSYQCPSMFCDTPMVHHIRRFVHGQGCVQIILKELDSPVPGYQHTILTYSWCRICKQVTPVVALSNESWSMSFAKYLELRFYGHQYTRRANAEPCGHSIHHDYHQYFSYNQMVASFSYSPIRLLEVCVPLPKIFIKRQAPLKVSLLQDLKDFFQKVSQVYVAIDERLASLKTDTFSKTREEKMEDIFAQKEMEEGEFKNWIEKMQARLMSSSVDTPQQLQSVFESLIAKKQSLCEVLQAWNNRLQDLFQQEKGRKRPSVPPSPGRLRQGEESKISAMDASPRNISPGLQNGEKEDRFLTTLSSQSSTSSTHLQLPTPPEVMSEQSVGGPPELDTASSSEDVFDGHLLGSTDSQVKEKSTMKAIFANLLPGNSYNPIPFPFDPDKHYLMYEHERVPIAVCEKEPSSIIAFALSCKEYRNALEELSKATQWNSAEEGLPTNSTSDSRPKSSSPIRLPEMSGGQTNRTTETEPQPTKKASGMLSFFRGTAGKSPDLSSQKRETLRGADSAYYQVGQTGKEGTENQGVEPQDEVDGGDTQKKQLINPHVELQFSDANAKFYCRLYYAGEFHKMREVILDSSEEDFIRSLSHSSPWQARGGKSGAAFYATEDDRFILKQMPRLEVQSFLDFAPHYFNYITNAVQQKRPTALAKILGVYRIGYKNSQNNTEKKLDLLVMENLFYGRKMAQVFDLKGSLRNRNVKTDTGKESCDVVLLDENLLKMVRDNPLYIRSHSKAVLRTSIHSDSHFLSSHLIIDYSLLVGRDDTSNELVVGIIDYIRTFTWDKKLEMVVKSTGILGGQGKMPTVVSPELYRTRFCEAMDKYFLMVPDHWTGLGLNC
Sequence of UniProt Q9P286 (Q9P286 whole entry, looked up): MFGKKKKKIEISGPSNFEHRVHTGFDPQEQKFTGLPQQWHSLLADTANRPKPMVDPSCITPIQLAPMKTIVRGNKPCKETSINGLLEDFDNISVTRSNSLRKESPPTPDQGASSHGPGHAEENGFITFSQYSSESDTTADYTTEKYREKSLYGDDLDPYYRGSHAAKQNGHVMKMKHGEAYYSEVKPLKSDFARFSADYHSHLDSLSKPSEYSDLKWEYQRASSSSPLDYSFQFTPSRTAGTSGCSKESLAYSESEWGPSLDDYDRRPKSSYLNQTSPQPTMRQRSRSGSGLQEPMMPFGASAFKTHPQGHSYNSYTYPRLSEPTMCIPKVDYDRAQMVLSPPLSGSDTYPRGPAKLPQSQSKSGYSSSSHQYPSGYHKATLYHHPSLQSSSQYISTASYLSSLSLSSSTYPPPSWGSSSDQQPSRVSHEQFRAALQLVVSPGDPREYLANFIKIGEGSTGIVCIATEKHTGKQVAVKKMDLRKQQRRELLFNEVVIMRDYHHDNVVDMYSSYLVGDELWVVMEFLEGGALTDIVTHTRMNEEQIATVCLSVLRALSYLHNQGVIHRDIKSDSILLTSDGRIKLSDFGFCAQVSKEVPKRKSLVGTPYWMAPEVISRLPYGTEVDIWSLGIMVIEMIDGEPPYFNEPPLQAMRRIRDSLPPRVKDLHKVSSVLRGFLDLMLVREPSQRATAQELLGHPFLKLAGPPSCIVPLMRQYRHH
Sequence of UniProt Q9Y463 (Q9Y463 whole entry, looked up): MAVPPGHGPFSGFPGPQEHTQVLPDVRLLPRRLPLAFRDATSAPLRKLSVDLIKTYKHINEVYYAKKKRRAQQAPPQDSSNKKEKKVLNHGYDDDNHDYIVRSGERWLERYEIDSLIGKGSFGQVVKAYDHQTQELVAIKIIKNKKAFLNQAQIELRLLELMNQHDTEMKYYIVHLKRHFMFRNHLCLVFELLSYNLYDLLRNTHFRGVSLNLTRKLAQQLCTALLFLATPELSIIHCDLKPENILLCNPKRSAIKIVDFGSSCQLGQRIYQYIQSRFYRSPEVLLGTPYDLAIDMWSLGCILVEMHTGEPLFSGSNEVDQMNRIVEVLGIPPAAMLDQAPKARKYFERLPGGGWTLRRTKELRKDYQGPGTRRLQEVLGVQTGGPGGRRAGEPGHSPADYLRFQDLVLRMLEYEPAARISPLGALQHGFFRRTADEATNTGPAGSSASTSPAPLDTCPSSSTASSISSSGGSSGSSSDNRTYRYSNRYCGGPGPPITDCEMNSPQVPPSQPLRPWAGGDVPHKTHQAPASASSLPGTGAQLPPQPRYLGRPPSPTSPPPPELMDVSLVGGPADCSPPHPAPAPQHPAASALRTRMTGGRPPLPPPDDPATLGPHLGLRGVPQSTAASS

Target | percent of DMSO control binding [%]
RSK3(Kin.Dom.1-N-terminal) | 100
CAMK1B (UniProt Q6P2M8) | 66
LTK (UniProt P29376) | 100
EPHB1 (UniProt P54762) | 100
ZAK (UniProt Q9NYL2) | 81
PIK3CD (UniProt O00329) | 75
LKB1 (UniProt Q15831) | 40
FLT1 (UniProt P17948) | 100
RPS6KA5(Kin.Dom.2-C-terminal) (UniProt O75582) | 97
MLK1 (UniProt P80192) | 96
MLK3 (UniProt Q16584) | 100
PIKFYVE (UniProt Q9Y2I7) | 83
TTK (UniProt P33981) | 75
EGFR(G719S) (UniProt P00533) | 99
PIK3CG (UniProt P48736) | 100
OSR1 (UniProt O95747) | 91
PFPK5(P.falciparum) | 100
NEK5 (UniProt Q6P3R8) | 94
PIP5K2C (UniProt Q8TBX8) | 100

Target | percent of DMSO control binding [%]
TAOK3 (UniProt Q9H2K8) | 60
LRRK2(G2019S) (UniProt Q5S007) | 76
PAK7 (UniProt Q9P286) | 100
RSK4(Kin.Dom.1-N-terminal) | 70
SGK3 (UniProt Q96BR1) | 91
RPS6KA4(Kin.Dom.1-N-terminal) (UniProt O75676) | 100
HCK (UniProt P08631) | 100
PFTK1 (UniProt O94921) | 100
FGFR3(G697C) (UniProt P22607) | 78
MEK2 (UniProt P36507) | 66
PFCDPK1(P.falciparum) | 100
LYN (UniProt P07948) | 100
SRMS (UniProt Q9H3Y6) | 70
STK36 (UniProt Q9NRP7) | 100
MEK1 (UniProt Q02750) | 62
EPHA1 (UniProt P21709) | 60
ERBB2 (UniProt P04626) | 73
DYRK1B (UniProt Q9Y463) | 97
